Active and inactive are the calls of the source. Rule for the calls: active = hit-call score of the fitted dose curve at least 0.9, where 1 is the maximum; inactive = score below 0.9.
Each compound was assayed against Transcription factor E2F1 (Homo sapiens) (UniProt Q01094) (assay: ATG_E2F_CIS: Attagene CIS-FACTORIAL HepG2 Assay for human E2F Transcription Factor 1 (AID 2282935)). Settings: HepG2 Attagene cis-reporter, E2F reporter RNA transcripts; actives raise or lower the signal.
Experimental: ATG_CIS is a cell-based, multiplexed-readout assay that uses HepG2, a human liver cell line, with measurements taken at 24 hours after chemical dosing in a 24-well plate.ATG_E2F_CIS is one of 52 assay component(s) measured or calculated from the ATG_CIS assay. It is designed to make measurements of mRNA induction, a form of inducible reporter, as detected with fluorescence intensity signals by Reverse transcription polymerase chain reaction (RT-PCR) and Capillary electrophoresis technology.Data from the assay component ATG_E2F_CIS was analyzed into 1 assay endpoint. This assay endpoint, ATG_E2F_CIS, was analyzed with bidirectional fitting relative to DMSO as the negative control and baseline of activity. Using a type of inducible reporter, measures of mRNA for gain or loss-of-signal activity can be used to understand the reporter gene at the transcription factor-level as they relate to the gene E2F1. Furthermore, this assay endpoint can be referred to as a primary readout, because this assay has produced multiple assay endpoints where this one serves a reporter gene function. To generalize the intended target to other relatable targets, this assay endpoint is annotated to the dna binding intended target family, where the subfamily is E2F transcription factor.
Human liver HepG2 cells are transiently transfected with multiple reporter transcription units (MRTUs) in 6-well plates using FuGene 6 reagent (Roche; 3 ml FuGene/1 mg DNA). The MRTU constructs are regulated by a cis-regulating element (promoter). […] A major difference between the CIS and TRANS system is that in CIS activities of endogenous TFs are measured, whereas the TRANS assay evaluates changes in activities of exogenous, chimeric NR-Gal4 proteins. […] At the end of 24 hour incubation, total RNA was isolated using TriZol reagent (Invitrogen). The isolated RNA is then reverse-transcribed using oligo(dT) primer and Mo-MLV reverse transcriptase (Invitrogen) with DNAse I (Ambion) treatment for 30 min. The one-tenth of the produced cDNA was amplified by PCR using Taq DNA polymerase (Invitrogen) and two reporter sequence-specific primers. The PCR products were fluorescently labeled by primer extension with 6-arboxyfluorescein (6-FAM) 5'-labeled reporter sequence-specific primer (2 min at 95 C, 20 s at 68 C and 10 min at 72 C) and these products were digested with 5U of HpaI (New England Biolabs) for 2h at 37 C. The fragments were purified using Qiaquick PCR columns (Qiagen), analyzed on an ABI 3130xL genetic analyzer (Applied Biosystems) with peak positions identified by using a set of X-rhodamine (ROX)-labeled MapMarker1000 molecular weight standards (BioVentures). The raw capillary electrophoresis data was processed using Attagraph software (Attagene).

Transcription factor E2F1 (Homo sapiens), sequence (Q01094 whole entry, looked up): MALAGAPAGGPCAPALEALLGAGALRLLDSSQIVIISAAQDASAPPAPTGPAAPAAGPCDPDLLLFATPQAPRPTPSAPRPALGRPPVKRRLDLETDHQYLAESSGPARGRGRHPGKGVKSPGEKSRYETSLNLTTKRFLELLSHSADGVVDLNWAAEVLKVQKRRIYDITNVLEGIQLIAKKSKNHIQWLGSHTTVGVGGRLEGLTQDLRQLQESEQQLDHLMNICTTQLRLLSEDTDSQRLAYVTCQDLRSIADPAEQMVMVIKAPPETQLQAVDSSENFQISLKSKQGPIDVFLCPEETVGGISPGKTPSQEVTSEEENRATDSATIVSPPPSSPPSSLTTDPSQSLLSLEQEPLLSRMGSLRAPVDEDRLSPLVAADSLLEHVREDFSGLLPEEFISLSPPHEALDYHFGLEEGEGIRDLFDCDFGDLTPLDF

outcome, inactive:
CCCC(=O)OCCc1ccccc1
NCCNc1cccc2ccccc12
CCC(C)c1cc([N+](=O)[O-])cc([N+](=O)[O-])c1OC(=O)OC(C)C (stereo not given)
C/C=C(\C)C(=O)OCCc1ccccc1
COC(=O)c1ccc([N+](=O)[O-])cc1
O=C(Nc1ccc2c(c1)Cc1ccccc1-2)C(F)(F)F
C=CC(=O)OCCC#N
OCCCCC(O)CO (stereo not given)
COc1ccc(N)c([N+](=O)[O-])c1
CC(C)(C)c1ccc(C(=O)O)cc1
CCCCCCC(O)CCCCCCCCCCC(=O)O (stereo not given)
NCC1CCCC(CN)C1 (stereo not given)
CCOc1ccc(NC(=O)CC(C)O)cc1 (stereo not given)
COc1ccc(OC)c(N=Nc2c(O)ccc3ccccc23)c1
C=C(CC(=O)O)C(=O)O
C=C1CC[C@H](O)C/C1=C/C=C1\CCC[C@]2(C)[C@@H]([C@H](C)/C=C/[C@H](C)C(C)C)CC[C@@H]12
CC(=O)O[C@@H]1C[C@@H]2CC[C@@]1(C)C2(C)C
CCC1(c2ccccc2)C(=O)NCNC1=O
CS(=O)(=O)c1ccc(C2=C(c3ccccc3)C(=O)OC2)cc1
CCOC(=O)C1OC1c1ccccc1 (stereo not given)
BrCc1cccc(Oc2ccccc2)c1
N#Cc1cscn1
CC(=O)C1(C)CC2=C(CCCC2(C)C)CC1C (stereo not given)
CCOC(=O)[C@@H](C)Oc1ccc(Oc2nc3ccc(Cl)cc3o2)cc1
CCNCCO
C#CC(C)N(C)C(=O)Nc1ccc(Cl)cc1 (stereo not given)
FC(F)(F)COCC(F)(F)F
C[Si]1(C)O[Si](C)(C)O[Si](C)(C)O1
Nc1ccccc1[N+](=O)[O-]
CCCCCc1ccco1
Cc1ccc(C)o1
Nc1c(Cl)cc(Cl)cc1[N+](=O)[O-]
CCC1CCCCC1
NCc1ccco1
CCCOCCO
C=CC(=O)OCCCC
CCC(=O)OCCOc1ccccc1
O=C(O)c1cc(C(=O)O)cc([N+](=O)[O-])c1
CC=Cc1ccc(OCC)c(O)c1
C=C(C)C1CC=C(C)C(=O)C1 (stereo not given)
